Only some compounds are listed: those with a hit (about 4.1% of all), similar ones and a draw of the others.
ssDAF12 agonist = activates DAF-12 receptor from parasite S. stercoralis | HEK293 ssDAF-12/GRIP1 lit1-tk-luc reporter, luminescence; % of 3 µM dafachronic acid response | activation, % at 6.8 µM | 370,000 tested, 1% active | AID 652126;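 active means activation above the mean over all tested compounds plus 3 SD, cut at about 0.9% in these data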;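 further: 0% = DMSO-only wells and 100% = 3 µM delta7-dafachronic acid wells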
hgDAF12 agonist = hgDAF-12 agonism, primary luciferase screen | HEK293 GAL4-hgDAF12 UAS-luciferase reporter, agonist luminescence; normalized to butyrate control | activation, % at 6.8 µM | 370,000 tested, 1.8% active | AID 687014;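 active means activation above a cutoff set at the mean of all screened compounds plus 3 SD, cut at about 10% in these data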;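 further: 0% = DMSO wells and 100% = sodium butyrate wells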
DAX1 inh-1 = NR0B1 (DAX1) inhibition; HEK293 Gal4-DAX1 luciferase reporter, luminescence; inhibition, % at 6.75 µM; 340,000 tested, 0.99% active; AID 504766;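 active means inhibition above the mean over all tested compounds plus 3 SD, cut at about 4.2% in these data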;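 further: 0% = DAX1-transfected cells with DMSO and 100% = empty-vector control cells with DMSO; inhibition shows as a rise in luminescence from relieved DAX1 repression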
Target sequence (P51843 207-470 limits assumed): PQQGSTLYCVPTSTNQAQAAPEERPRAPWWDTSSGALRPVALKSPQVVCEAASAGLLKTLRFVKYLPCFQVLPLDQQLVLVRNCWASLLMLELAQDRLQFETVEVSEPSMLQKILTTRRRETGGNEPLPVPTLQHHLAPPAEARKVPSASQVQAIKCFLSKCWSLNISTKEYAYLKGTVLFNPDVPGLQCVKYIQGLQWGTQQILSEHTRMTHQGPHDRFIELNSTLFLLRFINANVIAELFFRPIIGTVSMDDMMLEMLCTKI
DAX1 inh-2 = inhibitors of DAX1 repression of SF-1 activated StAR promoter; HEK293T StAR-luciferase reporter, SF-1/DAX-1 repression relief; inhibition, % at 6.8 µM; 370,000 tested, 1.1% active;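 active means inhibition above the mean over all tested compounds plus 3 SD, cut at about 3.6% in these data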;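 further: 0% = DAX-1 cells with DMSO and 100% = cells lacking DAX-1 with DMSO; higher inhibition means more luminescence from relief of DAX-1 repression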
hcDAF12 agonist = H. contortus DAF-12 activation, primary screen. activation, % at 6.8 µM. AID 652067. HEK293 hcDAF-12 lit1-tk-luc reporter, luminescence; 0% DMSO, 100% Δ7-dafachronic acid. 370,000 tested, 1.4% active;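 active means activation above the mean of all tested compounds plus 3 SD, cut at about 5.5% in these data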;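 further: 100% = response to 3 µM Δ7-dafachronic acid high control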
Numbers without * were called inactive; nt = no result given.

SMILES | ssDAF12 agonist | hgDAF12 agonist | DAX1 inh-1 | DAX1 inh-2 | hcDAF12 agonist
C[C@@H]1NC(=O)[C@H]2C[C@@]3(c4ccccc4)c4ccccc4N[C@H]3N2C1=O | -1 | 3 | nt | -1 | -1
CC(=O)Nc1ccccc1 | -1 | 0 | 1 | 0 | 0
COC(=O)C1=CN(c2ccc(OC)cc2)C(N)=C(C#N)C1c1ccccc1F (stereo not given) | -2 | 1 | nt | 3.8* | -1
O=c1/c(=C/c2ccccn2)sc2nc3ccccc3n12 | 1.3* | 9 | 4 | 2 | 5
Cc1cc(N2CCN(Cc3ccc4c(c3)OCO4)CC2)n2nc(C)nc2n1 | -1 | -1 | nt | 0 | -3
Cn1c2ccccc2c2nnc(SCCN3CCOCC3)nc21 | 0 | 3 | 0 | 0 | 6.3*
Cc1ccc(S(=O)(=O)N2C[C@H]3[C@H]4C(=O)N(c5ccccc5)C(=O)[C@H]4CC(=O)[C@H]3[C@@H]2c2cccc3ccccc23)cc1 | 0 | 3 | nt | 4.3* | 2
CC(=O)NCc1ccc(-c2csc(-c3cccs3)n2)cc1 | -1 | 12* | 0 | 0 | 3
COc1ccc2[nH]c(=O)c(CNc3ccccc3)cc2c1 | 0 | 10 | 4.5* | 2 | 4
Cc1cc(C)c(C(=O)CN2C(=O)NC3(CCC(C)CC3)C2=O)cc1C (stereo not given) | -2 | 1 | -1 | 1 | 0
O=C(Nc1ncc([N+](=O)[O-])s1)c1ccccc1Br | 0 | 6 | 1 | 0 | 3
CN(C)S(=O)(=O)c1ccc(C(=O)Nc2nnc(SCC(=O)NCC3CCCO3)s2)cc1 (stereo not given) | 0 | 4 | 0 | 2 | 1
CC(=O)c1cc(-c2cccc(C#N)c2)c(=O)n2c1CCC2 | -1 | -1 | nt | 0 | -1
O=C(CN1CCCC1)Nc1nc(-c2ccc3c(c2)CCN3C(=O)c2ccccc2F)cs1 | nt | nt | -1 | nt | nt
Fc1ccc2[nH]c3c(Cl)ncnc3c2c1 | 1.0* | 2 | -1 | 1 | 5
C/C(CCc1ccc2c(c1)OCO2)=N\NC(=O)c1ccc(C)cc1C | 0 | 13* | 0 | 2 | 1
Cc1ccc2nc(CN(C)C(=O)[C@@H](Cc3ccccc3)NC(=O)[C@H]3O[C@@H](n4cnc(C(N)=O)n4)[C@H](O)[C@@H]3O)[nH]c2c1 | -1 | -1 | nt | 0 | -1
COc1ccccc1NC(=O)N(C)C[C@H]1OCc2cn(nn2)CCCC(=O)N([C@H](C)CO)C[C@@H]1C | -1 | -1 | nt | 0 | -1
Cc1cc(C(=O)COC(=O)c2ccc(NC(=O)CC#N)cc2)c(C)n1C1CC1 | -1 | 4 | 0 | 3 | -1
Cc1c(C#N)c(N=CN(C)C)c(C(=O)c2ccccc2)n1-c1ccccc1 | -1 | -4 | 0 | 0 | -1
O=C(CN1CCN(S(=O)(=O)c2ccc(Br)cc2)CC1)c1ccc(O)c(O)c1 | -1 | 1 | 1 | 0 | 5.9*
O=C(NC1CCCCC1)N(Cc1cc2cc3c(cc2[nH]c1=O)OCCO3)C1CCCCC1 | -1 | -3 | 4.8* | -1 | -2
CC(=O)c1ccc(N2CCN(C(=O)[C@H](C)NC(=O)c3ccccc3Cl)CC2)cc1 | -1 | 0 | 6.0* | 1 | -1
CC1=C(C(=O)O)CC(S(=O)(=O)O)C1(C)C (stereo not given) | 0 | 1 | 2 | 3.7* | 0
CCC(C)Sc1nc2c([nH]c3ccccc32)c(=O)n1C (stereo not given) | 3.1* | 4 | 1 | 0 | 4
SMILES | ssDAF12 agonist | hgDAF12 agonist | DAX1 inh-1 | DAX1 inh-2 | hcDAF12 agonist
CCc1ccccc1NC(=O)CN1C(=O)c2ccccc2S1(=O)=O | -1 | -1 | 4.5* | 0 | 2
c1ccc(-c2nnc3sc(C4CCCCC4)nn23)cc1 | -2 | -1 | nt | 0 | -2
CC(C)OC(=O)NCN1C(=O)C2C3C=CC(C3)C2C1=O (stereo not given) | 0 | 11* | 1 | 0 | -1
C/C(=N/Nc1ncc(Br)cn1)c1ccc([N+](=O)[O-])cc1 | -1 | 2 | 3 | 0 | 1
CCOC(=O)N1CCN(C(=O)C[C@H]2C[C@@]3(C(=O)OC)C(=C[C@H](COCc4ccccc4)O[C@@H]3C)N(CCc3ccc(OC)c(OC)c3)C2=O)CC1 | -2 | -1 | nt | 1 | -3
Cc1ccc(C2=NNC(C(O)C(O)C(O)C(C)O)S2)cc1 (stereo not given) | -1 | 7 | 1 | 1 | 0
O=C(NC1CCCC1)C1(C(=O)C2CC2)CC(c2ccccn2)=NO1 (stereo not given) | -1 | 3 | nt | 0 | -2
CC(C)Oc1cccc(C(=O)Nc2nnc([C@@H]3C[C@H](O)[C@@H](CO)O3)s2)c1 | 1.0* | 0 | nt | 0 | 1
CCCCCCCCN1C(=O)[C@@H](CC(=O)NCc2cccc3ccccc23)C[C@@]2(C(=O)OC)C1=C[C@H](C(C)(C)C)O[C@@H]2C | -1 | -2 | nt | 1 | -1
Cc1cccc(NC(=O)c2n[nH]c([N+](=O)[O-])c2Br)c1C | 1 | 11* | 0 | 3.6* | 3
O=C(COC(=O)/C=C/c1cccs1)Nc1nc(-c2ccccc2)cs1 | 0 | 7 | 1 | -1 | 5.8*
O=C(CSc1nnc(-c2ccccn2)n1-c1ccccc1)c1ccc(Cl)c(Cl)c1 | -1 | 2 | nt | 1 | 0
COc1ccccc1C(=O)Nc1ccc(Br)c2cccnc12 | -1 | 2 | 0 | 0 | -2
CC(C)C[C@H]1COc2cc(Br)ccc2S(=O)(=O)N1Cc1cn(CCC2OCCO2)nn1 | -1 | 1 | nt | -1 | 0
C/C(=N\NC(=O)c1c[nH]c2ccccc12)c1ccc(C)o1 | 2.7* | 6 | 2 | 2 | 5.7*
Cc1ccc(C(=O)NC2CCN(CC(=O)NCc3cccs3)CC2)cc1 | -1 | -1 | 1 | 2 | 0
COC(=O)[C@]12C[C@H](CC(=O)N3CCSCC3)C(=O)N(Cc3ccc(Cl)cc3Cl)C1=C[C@H](C1CCCC1)O[C@@H]2C | -1 | 7 | nt | -1 | -1
CC1CN(C(C)C)C(=S)NC1=O (stereo not given) | -1 | -1 | -1 | 3.6* | -1
O=C(NCCc1ccccc1)OCc1cn(-c2ccccc2Cl)nn1 | -2 | 1 | nt | 1 | -3
O=C(O)c1cc(=O)c2ccccc2[nH]1 | 1.5* | 5 | 3 | 0 | 6.4*
CN(Cc1ccc2c(c1)CCCN2C)C(=O)[C@@H](Cc1ccccc1)NC(=O)[C@H]1O[C@@H](n2ccc(=O)[nH]c2=O)[C@H](O)[C@@H]1O | -1 | 2 | nt | 0 | -3
O=C(NCc1ccccc1)C(c1ccc(-c2ccccc2)cc1)n1c(=O)c(-c2cc3ccccc3[nH]2)nc2ccccc21 (stereo not given) | 1.6* | 5 | nt | 2 | 5
O=C(c1ccc2oc(CCCc3ccccc3)nc2c1)N1CCCCC1CO (stereo not given) | 0 | 8 | 1 | 3.8* | 1
O=C(NCCC(=O)N1CCc2ccccc21)c1ccco1 | -1 | 6 | 1 | 1 | 5.8*
CCOC(=O)c1nc(-c2ccc(OC)c(OC)c2)cnc1C#N | -1 | -4 | 6.9* | 1 | 4
SMILES | ssDAF12 agonist | hgDAF12 agonist | DAX1 inh-1 | DAX1 inh-2 | hcDAF12 agonist
CCCCCCNc1nc(Cl)nc(NC(C)(C)CO)n1 | -1 | 0 | 5.3* | 0 | -1
Cc1ccc(/C=C(\C#N)c2nc3ccccc3[nH]2)s1 | 0 | 8 | 1 | 3 | 5
COc1ccc(OCc2cc(C(=O)NC3CCOCC3)no2)c2ccccc12 | 0 | 3 | 0 | -2 | 6.3*
CCCCN1CC[C@@H](C)Oc2cc(Br)ccc2S1(=O)=O | -1 | -2 | nt | -1 | 1
CN(C)c1ccc(/C=N/NC(=S)NCc2ccco2)cc1 | -1 | 3 | 1 | 1 | 2
CCCc1cc(C(=O)NC2CCCCC2)no1 | 0 | 13* | 1 | 2 | 2

Source: PubChem BioAssay (The Scripps Research Institute Molecular Screening Center)
